Assay results: PubChem BioAssay AID1159580 (chemical genetic matrix, 2015)
Several values for one entry are separate records, joined by “and”; a condition that tells them apart may be missing. Identical values can stand only once. Screen size: about 5,500 compounds; about 2,000 (36%) were called active. Inconclusive results (about 18%) are left out. Cut-off read from the data, not from the text of the source: active = normalized growth mostly below about 0.91 (no sharp cut-off); inconclusive = no clear call, values can overlap the other calls; inactive = mostly above about 0.92. The list shows a part of the results.

Assay: chemical genetic growth profiling, strain panel (AID 1159580);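 note: tested at 20 µM; growth read once vehicle control cultures reached saturation at 30 °C; 1 = growth at the plate median or of vehicle wells; lower values mean less growth of the strain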
Conditions: S. cerevisiae deletion strains, growth OD

Measured: normalized growth

C[C@@H]1O[C@@H](OC[C@H]2OC(Oc3c(-c4ccc(O)c(O)c4)oc4cc(O)cc(O)c4c3=O)[C@H](O)[C@@H](O)[C@@H]2O)[C@H](O)[C@H](O)[C@H]1O (some centres not stated)
inactive: locus YAL013W, strain DEP1, stronger effect = lower value 0.995 | locus YAL021C, strain ccr4, stronger effect = lower value 0.964 | locus YAL026C, strain drs2, stronger effect = lower value 0.993 | locus YAL030W, strain snc1, stronger effect = lower value 0.998 | locus YBL061C, strain skt5, stronger effect = lower value 1.01 | locus YBR009C, strain hhf1, stronger effect = lower value 0.994 | locus YBR021W, strain FUR4, stronger effect = lower value 1.03 | locus YBR023C, strain chs3, stronger effect = lower value 1 | locus YBR171W, strain sec66, stronger effect = lower value 1 | locus YBR229C, strain ROT2, stronger effect = lower value 1.01 | locus YBR231C, strain swc5, stronger effect = lower value 1 | locus YBR279W, strain paf1, stronger effect = lower value 0.996 | locus YCL011C, strain gbp2, stronger effect = lower value 0.98 | locus YCL016C, strain dcc1, stronger effect = lower value 0.982 | locus YCL029C, strain bik1, stronger effect = lower value 0.988 | locus YCL061C, strain MRC1, stronger effect = lower value 1.01 | locus YCL069W, strain vba3, stronger effect = lower value 1.01 | locus YCR088W, strain abp1, stronger effect = lower value 1.01 | locus YDL005C, strain med2, stronger effect = lower value 1 | locus YDL035C, strain GPR1, stronger effect = lower value 0.975 | locus YDL040C, strain nat1, stronger effect = lower value 1 | locus YDL074C, strain BRE1, stronger effect = lower value 0.949 | locus YDL101C, strain DUN1, stronger effect = lower value 1 | locus YDL185W, strain tfp1, stronger effect = lower value 0.941 | locus YDL192W, strain arf1, stronger effect = lower value 0.989 | locus YDR001C, strain nth1, stronger effect = lower value 0.986 | locus YDR069C, strain doa4, stronger effect = lower value 1 | locus YDR101C, strain arx1, stronger effect = lower value 0.983 | locus YDR137W, strain rgp1, stronger effect = lower value 0.974 | locus YDR150W, strain NUM1, stronger effect = lower value 0.996 | locus YDR159W, strain sac3, stronger effect = lower value 1.07 | locus YDR162C, strain NBP2, stronger effect = lower value 1.01 | locus YDR195W, strain ref2 1 | locus YDR297W, strain sur2, stronger effect = lower value 1.01 | locus YDR318W, strain mcm21, stronger effect = lower value 1 | locus YDR334W, strain swr1, stronger effect = lower value 1 | locus YDR335W, strain msn5, stronger effect = lower value 0.979 | locus YDR388W, stronger effect = lower value 1 | locus YDR392W, strain spt3, stronger effect = lower value 0.979 | locus YDR502C, strain sam2, stronger effect = lower value 1.01 | locus YEL003W, strain gim4, stronger effect = lower value 1.01 | locus YEL037C, strain rad23, stronger effect = lower value 1.01 | locus YEL061C, strain CIN8 (second series), stronger effect = lower value 1 | locus YEL061C, strain CIN8, stronger effect = lower value 1.01 | locus YER015W, strain faa2, stronger effect = lower value 0.973 | locus YER016W, strain bim1, stronger effect = lower value 1 | locus YER110C, stronger effect = lower value 0.985 | locus YER111C, strain swi4, stronger effect = lower value 0.994 | locus YER155C, strain BEM2 (second series), stronger effect = lower value 1.09 | locus YER155C, strain BEM2, stronger effect = lower value 1 | locus YER167W, strain BCK2, stronger effect = lower value 1.01 | locus YFR010W, strain ubp6, stronger effect = lower value 1 | locus YGL078C, strain dbp3, stronger effect = lower value 0.971 | locus YGL086W, strain mad1, stronger effect = lower value 0.997 | locus YGL167C, strain pmr1, stronger effect = lower value 0.975 | locus YGL173C, strain kem1, stronger effect = lower value 1.02 | locus YGL227W, strain vid30, stronger effect = lower value 1 | locus YGL240W, strain doc1, stronger effect = lower value 1.04 | locus YGL248W, strain PDE1, stronger effect = lower value 1.03 | locus YGL253W, strain hxk2, stronger effect = lower value 0.991 | locus YGR078C, strain PAC10, stronger effect = lower value 1.03 | locus YGR135W, strain pre9, stronger effect = lower value 1.03 | locus YGR252W, strain gcn5, stronger effect = lower value 1.09 | locus YHR013C, strain ard1, stronger effect = lower value 0.979 | locus YHR027C, strain rpn1, stronger effect = lower value 0.985 | locus YHR030C, strain SLT2, stronger effect = lower value 0.992 and 1.1 | locus YHR079C, strain IRE1 (second series), stronger effect = lower value 0.98 | locus YHR079C, strain IRE1, stronger effect = lower value 1.07 | locus YHR094C, strain hxt1, stronger effect = lower value 0.997 | locus YHR129C, strain ARP1, stronger effect = lower value 1.01 | locus YHR142W, strain chs7, stronger effect = lower value 0.969 | locus YHR200W, strain rpn10, stronger effect = lower value 1 | locus YIL066C, strain RNR3, stronger effect = lower value 1 | locus YIL073C, strain SPO22, stronger effect = lower value 0.99 | locus YIL125W, strain kgd1, stronger effect = lower value 0.994 | locus YIR030C, strain dcg1, stronger effect = lower value 0.997 | locus YJL092W, strain hpr5, stronger effect = lower value 1 | locus YJL095W, strain BCK1 (second series), stronger effect = lower value 1 | locus YJL095W, strain BCK1, stronger effect = lower value 1.07 and 1.06 | locus YJL115W, strain asf1, stronger effect = lower value 0.968 | locus YJL129C, strain trk1, stronger effect = lower value 0.987 | locus YJL134W, strain LCB3, stronger effect = lower value 0.997 | locus YJL154C, strain vps35, stronger effect = lower value 0.999 | locus YJL164C, strain tpk1, stronger effect = lower value 0.974 | locus YJL166W, strain qcr8, stronger effect = lower value 1.02 | locus YJL168C, strain set2, stronger effect = lower value 0.996 | locus YJL187C, strain SWE1 (second series), stronger effect = lower value 1.01
